Results filed as inconclusive are left out. Some structures have more than one record in an assay (separate samples or runs), and their calls can disagree. Calls of active or inactive are those of the source. The calls were made as follows, unless noted: active = hit-call score of the fitted dose curve at least 0.9, where 1 is the maximum; inconclusive = response in the unintended direction; inactive = score below 0.9.
Tests used:
TIMP1, TIMP1 (gene 7076) = test: LTEA_HepaRG_TIMP1: Life Technologies and Expression Analysis (LTEA) Assay for TIMP1 using HepaRG (AID 2283534; active = hit-call score of the fitted dose curve at least 0.9, where 1 is the maximum; inactive = score below 0.9); details: mRNA level, 48 h; actives raise or lower the signal
Procedure, shortened: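 Readout is TIMP1 mRNA level measured by qRT-PCR and normalized to three housekeeping genes. Human HepaRG cells were treated for 48 h in duplicate at eight concentrations up to 100 uM (0.5% DMSO); gain or loss fitted against DMSO.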

[1] = read-out: Tumor necrosis factor receptor 1 (TNFRSF1A), TNFRSF1A (gene 7132); test: LTEA_HepaRG_TNFRSF1A: Life Technologies and Expression Analysis (LTEA) Assay for Tumor necrosis factor receptor 1 (TNFRSF1A) using HepaRG (AID 2283535; active = hit-call score of the fitted dose curve at least 0.9, where 1 is the maximum; inactive = score below 0.9); details: mRNA level, 48 h; actives raise or lower the signal
Procedure, shortened: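 Read-out is TNFRSF1A transcript level by TaqMan qRT-PCR, normalized to three housekeeping genes, scored as gain or loss of signal versus 0.5% DMSO. Human HepaRG cells received test chemicals for 48 h at up to 100 uM (half-log series).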

[2] = read-out: Thyroid Hormone Responsive (THRSP), THRSP (gene 7069); test: LTEA_HepaRG_THRSP: Life Technologies and Expression Analysis (LTEA) Assay for Thyroid Hormone Responsive (THRSP) using HepaRG (AID 2283536; active = hit-call score of the fitted dose curve at least 0.9, where 1 is the maximum; inactive = score below 0.9); details: mRNA level, 48 h; actives raise or lower the signal
Procedure, shortened: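 qRT-PCR read-out (Fluidigm TaqMan), housekeeping-normalized (ACTB/GAPDH/POLR2A). HepaRG, 48 h chemical exposure, 8-pt half-log series from 100 uM in 0.5% DMSO, duplicates. Bidirectional curve fit vs 0.5% DMSO baseline.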

[3] = read-out: Cellular tumor antigen p53 (Homo sapiens) (UniProt P04637); test: LTEA_HepaRG_TP53: Life Technologies and Expression Analysis (LTEA) Assay for Tumor Protein P53 (TP53) using HepaRG (AID 2283537; active = hit-call score of the fitted dose curve at least 0.9, where 1 is the maximum; inactive = score below 0.9); details: mRNA level, 48 h; actives raise or lower the signal
Procedure, shortened: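 Differentiated HepaRG cells in serum-free induction medium exposed 48 h in duplicate to 8 half-log concentrations, top 100 uM, 0.5% DMSO. TP53 mRNA by TaqMan qRT-PCR (Fluidigm), normalized to ACTB, GAPDH, POLR2A; fitted bidirectionally versus DMSO.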

[4] = read-out: UDP glucuronosyltransferase (UGT1A1), UGT1A1 (gene 54658); test: LTEA_HepaRG_UGT1A1: Life Technologies and Expression Analysis (LTEA) Assay for UDP glucuronosyltransferase (UGT1A1) using HepaRG (AID 2283538; active = hit-call score of the fitted dose curve at least 0.9, where 1 is the maximum; inactive = score below 0.9); details: mRNA level, 48 h; actives raise or lower the signal
Procedure, shortened: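 mRNA induction or loss of UGT1A1, by TaqMan qRT-PCR, in duplicate HepaRG wells after 48 h exposure to half-log dilutions topping at 100 uM; DMSO (0.5%) served as baseline.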

[5] = read-out: UDP glucuronosyltransferase (UGT1A6), UGT1A6 (gene 54578); test: LTEA_HepaRG_UGT1A6: Life Technologies and Expression Analysis (LTEA) Assay for UDP glucuronosyltransferase (UGT1A6) using HepaRG (AID 2283539; active = hit-call score of the fitted dose curve at least 0.9, where 1 is the maximum; inactive = score below 0.9); details: mRNA level, 48 h; actives raise or lower the signal
Procedure, shortened: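 HepaRG, 48 h post-plating switch to serum-free induction medium; chemical 48 h, 100 uM top, half-log x8, duplicate, 0.5% DMSO. Phenobarbital 1mM induction control. UGT1A6 mRNA by TaqMan qRT-PCR; gain/loss fit vs DMSO.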

[6] = read-out: X-box binding protein 1 (XBP1), XBP1 (gene 7494); test: LTEA_HepaRG_XBP1: Life Technologies and Expression Analysis (LTEA) Assay for X-box binding protein 1 (XBP1) using HepaRG (AID 2283540; active = hit-call score of the fitted dose curve at least 0.9, where 1 is the maximum; inactive = score below 0.9); details: mRNA level, 48 h; actives raise or lower the signal
Procedure, shortened: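 Transcript levels of XBP1, measured by qRT-PCR and normalised to three housekeeping genes, were fitted bidirectionally relative to 0.5% DMSO controls. Human HepaRG cells received eight-point half-log dilutions from 100 uM for 48 h.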

[7] = LTEA_HepaRG_LDH_cytotoxicity: Cytotoxicity Assessment in the Life Technologies and Expression Analysis (LTEA) Assay (AID 2283563);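 as to AC50: LDH activity released into spent culture medium as a marker of cell death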
Procedure, shortened: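 Cells were thawed and plated for 48 h. Medium was then replaced with serum-free induction medium. Chemicals (8 half-log points, maximum 100 uM, 0.5% DMSO) were added in duplicate for 48 h, after which spent medium was assayed for LDH.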

[8] = target: Cellular tumor antigen p53 (Homo sapiens) (UniProt P04637); test: TOX21_p53_BLA_p2_ratio: Tox21 HCT-116 p53 Agonism Beta-lactamase Assay, Ratio, Phase 2 (AID 2283592)
Cellular tumor antigen p53 (Homo sapiens), sequence (P04637 whole entry, looked up): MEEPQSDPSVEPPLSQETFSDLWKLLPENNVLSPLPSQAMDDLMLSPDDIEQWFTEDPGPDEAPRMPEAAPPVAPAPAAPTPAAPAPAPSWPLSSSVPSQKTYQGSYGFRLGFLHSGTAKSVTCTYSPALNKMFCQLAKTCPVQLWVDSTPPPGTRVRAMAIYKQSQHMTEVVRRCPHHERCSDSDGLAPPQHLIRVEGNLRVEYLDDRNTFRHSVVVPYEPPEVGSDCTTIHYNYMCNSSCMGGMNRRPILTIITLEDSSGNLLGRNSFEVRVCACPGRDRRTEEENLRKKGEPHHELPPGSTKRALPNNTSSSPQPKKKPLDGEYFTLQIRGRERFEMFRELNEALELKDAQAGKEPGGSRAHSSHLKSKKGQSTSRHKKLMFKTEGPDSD
Procedure, shortened: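 Plated HCT116 p53-bla cells (4000/well) received compound after 5 h, then 16 h at 37C/5% CO2. CCF4-AM added, 2 h RT. Ratio of 460 to 530 nm emission taken as the p53 reporter signal.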

[9] = target: Cellular tumor antigen p53 (Homo sapiens) (UniProt P04637); test: TOX21_p53_BLA_p3_ratio: Tox21 HCT-116 p53 Agonism Beta-lactamase Assay, Ratio, Phase 3 (AID 2283596)
Procedure, shortened: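 Cells were seeded at 4000/well, rested 5 h at 37C, then dosed with DMSO compound solutions (217-fold dilution) for 16 h. CCF4-AM substrate was loaded for 2 h at room temperature, and the 460/530 nm emission ratio was fitted for gain of signal versus DMSO.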

[10] = TOX21_p53_BLA_p4_viability: Viability Assessment in the Tox21 HCT-116 p53 Agonism Beta-lactamase Assay, Phase 4 (AID 2283597);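 also: hits lower the luminescence signal meaning cytotoxicity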
Procedure, shortened: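 Readout: ATP luminescence (CellTiter-Glo), measured 30 min after reagent addition at RT. The reagent followed a 2 h CCF4-AM incubation, and the cells had been exposed to compound for 16 h at 37C.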

[11] = TOX21_p53_BLA_p5_viability: Viability Assessment in the Tox21 HCT-116 p53 Agonism Beta-lactamase Assay, Phase 5 (AID 2283600)
Procedure, shortened: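 Workflow: seed 4000 cells per well, wait 5 h, add compounds (DMSO, 217-fold dilution), incubate 16 h, load CCF4-AM 2 h, add CellTiter-Glo, read luminescence after 30 min.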

[12] = target: Cellular tumor antigen p53 (Homo sapiens) (UniProt P04637); test: TOX21_p53_BLA_p4_ratio: Tox21 HCT-116 p53 Agonism Beta-lactamase Assay, Ratio, Phase 4 (AID 2283601)
Procedure, shortened: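 HCT-116 p53 beta-lactamase reporter cells (4000/well) preincubated 5 h, then compound (217-fold dilution of DMSO stock) for 16 h at 37C. CCF4-AM substrate added 2 h at room temperature; 460/530 nm emission ratio fitted upward versus DMSO.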

[13] = Tanguay_ZF_120hpf_MORT_legacy: (Legacy) Oregon State University Tanguay Lab 120 Hour Post-fertilization zebrafish Assay for Mortality (AID 2283633);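 as to AC50: fitted as increase in binary mortality versus DMSO negative control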
Procedure, shortened: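 5D WT zebrafish, chorion removed 4 hpf; 1 embryo/well from 6 hpf; static exposure to 120 hpf, 28C, dark, sealed. Final DMSO 0.64%. Readout: binary mortality, brightfield, 24 + 120 hpf; DMSO as negative control.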

[14] = Tanguay_ZF_120hpf_YSE_legacy: (Legacy) Oregon State University Tanguay Lab 120 Hour Post-fertilization zebrafish Assay for Yolk Sac Edema (AID 2283634);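 as to AC50: actives raise the incidence of yolk sac edema above the DMSO baseline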
Procedure, shortened: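 Dechorionate (pronase, 4 hpf) → place one 6 hpf embryo per well → static compound exposure, sealed and foil-covered, 28C, to 120 hpf → record yolk sac edema as present or absent. Final DMSO 0.64%.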

[15] = Tanguay_ZF_120hpf_AXIS_legacy: (Legacy) Oregon State University Tanguay Lab 120 Hour Post-fertilization zebrafish Assay for Body Axis Malformation (AID 2283635);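 as to AC50: potency for an increased fraction of larvae scored with body axis malformation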
Procedure, shortened: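 Chorion is removed with pronase at 4 hpf, then single 6 hpf embryos are dosed (final DMSO 0.64%) and held statically at 28C in sealed, foil-covered plates. At 120 hpf body axis malformation is recorded as present or absent.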

[16] = Tanguay_ZF_120hpf_EYE_legacy: (Legacy) Oregon State University Tanguay Lab 120 Hour Post-fertilization zebrafish Assay for Eye Malformation (AID 2283636);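 also: binary presence or absence of eye malformation scored by brightfield in 120 hpf larvae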
Procedure, shortened: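 5D wild-type embryos, pronase-dechorionated at 4 hpf; static exposure 6–120 hpf, 28C, dark; DMSO 0.64% final; 5uM trimethyltin chloride positive control. Binary eye-defect scoring at 120 hpf; dead embryos not scored.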

[17] = TOX21_p53_BLA_p2_viability: Viability Assessment in the Tox21 HCT-116 p53 Agonism Beta-lactamase Assay, Phase 2 (AID 2283591);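 also: compound exposure lasted 16 h at 37 °C; actives lower the ATP signal meaning cytotoxicity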
Procedure, shortened: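 HCT116 p53-bla cells, 4000/well, dosed after 5 h plating (217-fold dilution of DMSO stocks) and incubated 16 h at 37C. Viability taken as cellular ATP by CellTiter-Glo luminescence after 30 min RT; signal loss marks cytotoxicity.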

[18] = TOX21_p53_BLA_p3_viability: Viability Assessment in the Tox21 HCT-116 p53 Agonism Beta-lactamase Assay, Phase 3 (AID 2283593);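 also: cells exposed to compound for 16 h before reading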
Procedure, shortened: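 HCT116 cells, 4000/well, dosed 5 h after plating by pin transfer (217-fold dilution from DMSO stock) and incubated 16 h at 37C, 5% CO2. Viability read as ATP luminescence with CellTiter-Glo after 30 min at room temperature.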

[19] = target: Cellular tumor antigen p53 (Homo sapiens) (UniProt P04637); test: TOX21_p53_BLA_p5_ratio: Tox21 HCT-116 p53 Agonism Beta-lactamase Assay, Ratio, Phase 5 (AID 2283599)
Procedure, shortened: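 HCT-116 p53-bla cells (4000/well) plated 5 h, dosed with compound (217-fold DMSO dilution) for 16 h at 37 C; CCF4-AM substrate 2 h at room temperature. Activity is the 460/530 nm emission ratio (405 nm excitation), fitted in gain-of-signal direction versus DMSO.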

Measured: AC50

CC1=NNC(=O)N(/N=C/c2cccnc2)C1
active: [2] 12.9 µM
not listed: [17] | [18] | [19]
inactive: all other assays above

CCOP(=S)(OCC)Oc1cc(C)nc(C(C)C)n1
inactive: TIMP1, TIMP1 (gene 7076) | [1] | [3] | [5] | [6] | [7] | [17] | [8] | [18] | [9] | [10] | [11] | [12] | [13] | [14]
active: [2] 73.3 µM | [18] 49.5 µM | [9] 67.9 µM | [19] 41.7 µM | [11] 36.1 µM

C#CC(C)(C)NC(=O)c1cc(Cl)cc(Cl)c1
active: [4] 13 µM
not listed: [16]
inactive: all other assays above

CCOC(=O)COc1cc(-c2nn(C)c(OC(F)F)c2Cl)c(F)cc1Cl
active: [4] 50 µM
not listed: [8] | [11] | [19]
inactive: all other assays above

CC(=NC#N)N(C)Cc1ccc(Cl)nc1
active: [4] 50 µM
inactive: all other assays above

CCCCOC(=O)[C@@H](C)Oc1ccc(Oc2ccc(C#N)cc2F)cc1
active: [4] 49.8 µM
not listed: [9] | [11] | [18]
inactive: all other assays above

CSC1=N[C@@](C)(c2ccccc2)C(=O)N1Nc1ccccc1
active: [2] 71.4 µM | [3] 28.4 µM | [4] 32.1 µM | [5] 33.2 µM | [7] 32.4 µM | [13] 12.6 µM | [14] 3.52 µM
inactive: all other assays above

CN1COCN(Cc2cnc(Cl)s2)C1=N[N+](=O)[O-]
not listed: [9] | [10] | [11] | [17]
inactive: all other assays above

CC(COc1ccc(Oc2ccccc2)cc1)Oc1ccccn1 (stereo unspecified)
active: [2] 16.3 µM | [4] 8.3 µM
not listed: [9] | [11] | [14] | [16] | [18]
inactive: all other assays above

CC(C)=CC1C(C(=O)OCN2C(=O)C3=C(CCCC3)C2=O)C1(C)C (stereo unspecified)
inactive: TIMP1, TIMP1 (gene 7076) | [1] | [2] | [3] | [4] | [5] | [6] | [7] | [17] | [8] | [18] | [9] | [10] | [19] | [11] | [12] | [13] | [14] | [15] | [16]
active: [10] 46.1 µM

CCOP(=S)(OCC)OC(Cl)C(Cl)(Cl)Cl (stereo unspecified)
active: [4] 30.7 µM
not listed: [10] | [17] | [19]
inactive: all other assays above

C[Si](Cn1cncn1)(c1ccc(F)cc1)c1ccc(F)cc1
active: [1] 50 µM | [2] 5.9 µM | [5] 50 µM | [6] 90 µM | [7] 33.4 µM | [17] 23.1 µM | [10] 53 µM | [12] 55.6 µM | [14] 40.9 µM | [15] 10.3 µM | [16] 46.9 µM
inactive: TIMP1, TIMP1 (gene 7076) | [3] | [17] | [8] | [18] | [9] | [10] | [19] | [11] | [12] | [13]

O=c1ccc(=O)[nH][nH]1
active: [14] 25.4 µM | [15] 51.7 µM
inactive: all other assays above

Source: PubChem BioAssay (EPA / NIEHS)
